Results filed as inconclusive are left out. Calls of active or inactive are those of the source. How the source made its calls, unless noted: active means hit-call score of the fitted dose curve at least 0.9, where 1 is the maximum; inactive means score below 0.9.
How the values were obtained:
[1] = read-out: Interleukin-8 (IL8), CXCL8 (gene 3576); assay: BSK_3C_IL8: BioMAP Diversity Plus: 3C Assay for Interleukin-8 (IL8) Biomarker Activity (AID 2283020); details: primary human endothelial cells (HUVEC); actives raise or lower the signal
Summary of the method: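 ELISA read-out of IL-8 from human umbilical vein endothelium, measured 24 h after chemical dosing. Activity is expressed relative to DMSO negative control, with both increases and decreases fitted.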

[2] = read-out: Monokine induced gamma interferon (MIG), CXCL9 (gene 4283); assay: BSK_3C_MIG: BioMAP Diversity Plus: 3C Assay for Monokine induced gamma interferon (MIG) Biomarker Activity (AID 2283021); details: primary human endothelial cells (HUVEC); actives raise or lower the signal
Summary of the method: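 Read-out is ELISA detection of MIG on human umbilical vein endothelial cells, taken 24 h after dosing. Gain or loss of signal was scored relative to DMSO controls using bidirectional curve fitting.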

[3] = BSK_3C_SRB: Viability Assessment in the BioMAP Diversity Plus: 3C Assay (AID 2283023); details: primary human endothelial cells (HUVEC);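 further: fitted both ways against DMSO so a hit may be signal rise or drop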
Summary of the method: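 HUVEC, 24 h post-dose; 10% TCA fix, 0.1% SRB stain, A560 nm. Bidirectional curve fit vs DMSO negative control.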

[4] = read-out: Matrix Metallopeptidase 1 (MMP1), MMP1 (gene 4312); assay: BSK_BE3C_MMP1: BioMAP Diversity Plus: BE3C Assay for Matrix Metallopeptidase 1 (MMP1) Biomarker Activity (AID 2283024); details: primary human bronchial epithelial cells; actives raise or lower the signal
Summary of the method: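 Human bronchial epithelial cells (BE3C system) exposed to compound for 24 h; MMP1 then quantified by ELISA. Activity was fitted in both directions relative to DMSO.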

[5] = BSK_3C_Vis: BioMAP Diversity Plus: 3C Assay for Morphology Visualization (AID 2283025); details: primary human endothelial cells (HUVEC);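 further: fitted both ways so gain or loss versus DMSO counts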;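 on AC50: light microscopy image of cell morphology used as background control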
Summary of the method: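 Chemicals were added to primary human umbilical vein endothelium, cells were incubated 24 h, and morphology was then visualized by light microscopy. Gain or loss of signal was fitted bidirectionally relative to DMSO.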

[6] = read-out: Pselectin, SELP (gene 6403); assay: BSK_4H_Pselectin: BioMAP Diversity Plus: 4H Assay for Pselectin Biomarker Activity (AID 2283026); details: primary human endothelial cells (HUVEC); actives raise or lower the signal
Summary of the method: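 ELISA read-out of P-selectin on human umbilical vein endothelium after 24 h of dosing. Values derive from bidirectional fitting relative to DMSO. Parallel SRB protein staining flagged overt cytotoxicity.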

[7] = BSK_4H_SRB: Viability Assessment in the BioMAP Diversity Plus: 4H Assay (AID 2283027); details: primary human endothelial cells (HUVEC);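 further: cells exposed to compound for 24 h before staining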
Summary of the method: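 Human umbilical vein endothelial cells were dosed with chemical and, after 24 h, fixed with 10% TCA, stained with 0.1% sulforhodamine B, and read at 560 nm to give total protein as a cytotoxicity measure. Bidirectional fitting relative to DMSO control.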

[8] = BSK_BE3C_SRB: Viability Assessment in the BioMAP Diversity Plus: BE3C Assay (AID 2283028); details: primary human bronchial epithelial cells
Summary of the method: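 Primary human bronchial epithelium; chemical dosing, 24 h; 10% TCA fix, 0.1% SRB stain, A560; bidirectional fit vs DMSO baseline.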

[9] = read-out: Thrombomodulin, THBD (gene 7056); assay: BSK_3C_Thrombomodulin: BioMAP Diversity Plus: 3C Assay for Thrombomodulin Biomarker Activity (AID 2283029); details: primary human endothelial cells (HUVEC); actives raise or lower the signal
Summary of the method: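 Read-out is ELISA of thrombomodulin on human umbilical vein endothelium 24 h after chemical dosing. Gain or loss of signal is scored relative to DMSO. Overt cytotoxicity is checked in parallel cultures by sulforhodamine B staining.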

[10] = read-out: Urokinase-type plasminogen activator receptor (uPAR), PLAUR (gene 5329); assay: BSK_4H_uPAR: BioMAP Diversity Plus: 4H Assay for Urokinase-type plasminogen activator receptor (uPAR) Biomarker Activity (AID 2283030); details: primary human endothelial cells (HUVEC); actives raise or lower the signal
Summary of the method: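 HUVEC, 24 h post-dose; uPAR by ELISA; bidirectional fit vs DMSO baseline.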

[11] = read-out: Vascular endothelial growth factor receptor 2 (Homo sapiens) (UniProt P35968); assay: BSK_4H_VEGFRII: BioMAP Diversity Plus: 4H Assay for Vascular endothelial growth factor receptor 2 (VEGFR2) Biomarker Activity (AID 2283031); details: primary human endothelial cells (HUVEC); actives raise or lower the signal
Summary of the method: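 HUVEC (human primary), 4H system; 24 h post-dose; VEGFRII by ELISA; bidirectional curve fit vs DMSO baseline; gain or loss of signal scored.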

[12] = read-out: Human Leukocyte Antigen - DR isotype (HLADR), HLA-DRA (gene 3122); assay: BSK_BE3C_HLADR: BioMAP Diversity Plus: BE3C Assay for Human Leukocyte Antigen - DR isotype (HLADR) Biomarker Activity (AID 2283032); details: primary human bronchial epithelial cells; actives raise or lower the signal
Summary of the method: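 ELISA read-out of HLA-DR on human lung bronchial epithelial primary cells, measured 24 h post-dosing. Both increases and decreases were scored relative to DMSO vehicle.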

[13] = read-out: Vascular cell adhesion molecule 1 (VCAM1), VCAM1 (gene 7412); assay: BSK_4H_VCAM1: BioMAP Diversity Plus: 4H Assay for Vascular cell adhesion molecule 1 (VCAM1) Biomarker Activity (AID 2283033); details: primary human endothelial cells (HUVEC); actives raise or lower the signal;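 on outcome: cell-surface VCAM-1 protein measured by ELISA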
Summary of the method: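 ELISA read-out of VCAM-1 on human umbilical vein endothelium 24 hours after chemical dosing; gain or loss of signal was fitted relative to DMSO, with sulforhodamine B staining of parallel cultures flagging overt cytotoxicity.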

[14] = read-out: Interferon-gamma inducible Protein 10 (IP10), CXCL10 (gene 3627); assay: BSK_BE3C_IP10: BioMAP Diversity Plus: BE3C Assay for Interferon-gamma inducible Protein 10 (IP10) Biomarker Activity (AID 2283034); details: primary human bronchial epithelial cells; actives raise or lower the signal
Summary of the method: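 Chemical is dosed onto human lung bronchial epithelial primary cells, cultures are incubated 24 h, and IP-10 is then quantified by ELISA. Gain or loss of signal is fitted in both directions relative to DMSO.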

[15] = read-out: Monokine induced gamma interferon (MIG), CXCL9 (gene 4283); assay: BSK_BE3C_MIG: BioMAP Diversity Plus: BE3C Assay for Monokine induced gamma interferon (MIG) Biomarker Activity (AID 2283035); details: primary human bronchial epithelial cells; actives raise or lower the signal;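 further: MIG protein measured by ELISA in BE3C cultures after 24 h of dosing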
Summary of the method: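 ELISA read-out of MIG in human lung bronchial epithelial primary cultures, 24 h post-dosing. Bidirectional curve fit vs DMSO baseline.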

[16] = read-out: Transforming growth factor beta 1 (TGFb1), TGFB1 (gene 7040); assay: BSK_BE3C_TGFb1: BioMAP Diversity Plus: BE3C Assay for Transforming growth factor beta 1 (TGFb1) Biomarker Activity (AID 2283036;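 on outcome: TGF-b1 protein level measured by ELISA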); details: primary human bronchial epithelial cells; actives raise or lower the signal
Summary of the method: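 Primary human lung bronchial epithelial cells; compound exposure 24 h; TGF-b1 by ELISA; bidirectional fit, DMSO baseline. Parallel SRB total-protein staining for cytotoxicity.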

[17] = read-out: Plasminogen activator inhibitor-1 (PAI1), SERPINE1 (gene 5054); assay: BSK_BE3C_PAI1: BioMAP Diversity Plus: BE3C Assay for Plasminogen activator inhibitor-1 (PAI1) Biomarker Activity (AID 2283037); details: primary human bronchial epithelial cells; actives raise or lower the signal
Summary of the method: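 Primary human lung bronchial epithelial cells; chemical dosing; 24 h; PAI-1 measured by ELISA; bidirectional fit referenced to DMSO as negative control.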

[18] = read-out: urokinase plasminogen activator (uPA), PLAU (gene 5328); assay: BSK_BE3C_uPA: BioMAP Diversity Plus: BE3C Assay for urokinase plasminogen activator (uPA) Biomarker Activity (AID 2283038); details: primary human bronchial epithelial cells; actives raise or lower the signal;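 further: uPA protein level quantified by ELISA in cell cultures; uPA read one day after compound addition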
Summary of the method: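 ELISA read-out of uPA in human lung primary bronchial epithelial cultures, 24 h post-dosing. Gain or loss of signal fitted bidirectionally relative to DMSO baseline; cytotoxicity checked in parallel cultures via SRB total protein stain.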

[19] = read-out: Urokinase-type plasminogen activator receptor (uPAR), PLAUR (gene 5329); assay: BSK_BE3C_uPAR: BioMAP Diversity Plus: BE3C Assay for Urokinase-type plasminogen activator receptor (uPAR) Biomarker Activity (AID 2283039); details: primary human bronchial epithelial cells; actives raise or lower the signal;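 further: uPAR protein level measured by ELISA on the cells; cells exposed to compound for one day before measurement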
Summary of the method: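 Human bronchial epithelial primary cells; chemical exposure 24 h; uPAR by ELISA; bidirectional fit vs DMSO control.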

[20] = target: human Vitamin D Receptor (VDR), VDR (gene 7421) (UniProt P11473); assay: ATG_VDR_TRANS: Attagene TRANS-FACTORIAL HepG2 Assay for human Vitamin D Receptor (VDR) (AID 2283022; active means hit-call score of the fitted dose curve at least 0.9, where 1 is the maximum)
Summary of the method: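 RT-PCR/capillary electrophoresis read-out of reporter mRNA induction in transiently transfected HepG2; 24 h dosing; chimeric NR-Gal4 (TRANS format); gain-of-signal fit against DMSO baseline.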

Sequence of human Vitamin D Receptor (VDR), VDR (gene 7421) (P11473 whole entry, looked up, the tested form may be a part): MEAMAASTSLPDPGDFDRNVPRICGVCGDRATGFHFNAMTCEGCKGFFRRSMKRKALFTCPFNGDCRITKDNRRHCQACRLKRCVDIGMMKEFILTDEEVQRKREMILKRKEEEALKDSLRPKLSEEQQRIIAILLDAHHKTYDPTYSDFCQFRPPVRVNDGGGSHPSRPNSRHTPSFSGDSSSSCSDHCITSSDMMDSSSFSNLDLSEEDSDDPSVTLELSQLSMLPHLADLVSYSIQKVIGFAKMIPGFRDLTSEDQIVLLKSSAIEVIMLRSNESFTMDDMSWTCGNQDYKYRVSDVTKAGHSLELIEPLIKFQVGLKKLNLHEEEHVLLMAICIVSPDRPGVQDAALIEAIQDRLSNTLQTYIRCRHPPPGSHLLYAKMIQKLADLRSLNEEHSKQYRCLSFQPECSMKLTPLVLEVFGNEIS

In the case of `CNC(=O)Oc1ccccc1OC(C)C`, the outcome [1] is reported as “inactive”, the outcome [2] is reported as “inactive” and the outcome [3] is reported as “inactive”. The outcome [4] was “inactive”, the outcome [5] was “inactive” and the outcome [6] was “inactive”. The outcome [7] was “inactive”, the outcome [8] was “inactive” and the outcome [9] was “inactive”. The outcome [10] was “inactive”, the outcome [11] was “inactive” and the outcome [12] was “inactive”. For the same compound, the outcome [13] was “inactive”, the outcome [14] was “inactive” and the outcome [15] was “inactive”. For the same compound, the outcome [16] was “inactive”, the outcome [17] was “inactive” and the outcome [18] was “inactive”. The outcome [19] was “inactive”.

With `CNC(=O)CSP(=S)(OC)OC` the outcome [1] was “inactive”, the outcome [2] was “inactive” and the outcome [20] was “inactive”. For the same compound, the outcome [4] was “inactive”, the outcome [5] was “inactive” and the outcome [6] was “inactive”. For the same compound, the outcome [7] was “inactive”, the outcome [9] was “inactive” and the outcome [10] was “inactive”. For the same compound, the outcome [11] was “inactive”, the outcome [12] was “inactive” and the outcome [13] was “inactive”. The outcome [14] was “inactive”, the outcome [16] was “inactive” and the outcome [17] was “inactive”. For the same compound, the outcome [18] was “inactive” and the outcome [19] was “inactive”.

With `CCN(CC)C(=O)SCc1ccc(Cl)cc1` the outcome [2] was “inactive”, the outcome [20] was “inactive” and the outcome [4] was “inactive”. For the same compound, the outcome [5] was “inactive”, the outcome [6] was “inactive” and the outcome [7] was “inactive”. The outcome [8] was “inactive”, the outcome [9] was “inactive” and the outcome [10] was “inactive”. For the same compound, the outcome [11] was “inactive”, the outcome [12] was “inactive” and the outcome [13] was “inactive”. The outcome [14] was “inactive”, the outcome [16] was “inactive” and the outcome [17] was “inactive”. For the same compound, the outcome [18] was “inactive” and the outcome [19] was “inactive”.

In the case of `O=C(NC(=O)c1c(F)cccc1F)Nc1ccc(OC(F)(F)C(F)OC(F)(F)F)c(Cl)c1` (stereo unspecified), the outcome [1] is reported as “inactive”, the outcome [2] is reported as “inactive” and the outcome [3] is reported as “inactive”. The outcome [4] was “inactive”, the outcome [5] was “inactive” and the outcome [6] was “inactive”. For the same compound, the outcome [7] was “inactive”, the outcome [9] was “inactive” and the outcome [10] was “inactive”. The outcome [11] was “inactive”, the AC50 [12] was 7.82 µM (active) and the outcome [13] was “inactive”. For the same compound, the outcome [14] was “inactive”, the AC50 [16] was 0.235 µM (active) and the outcome [17] was “inactive”. For the same compound, the outcome [18] was “inactive” and the outcome [19] was “inactive”.

For `CCCN(CCC)c1c([N+](=O)[O-])cc(C(F)(F)F)cc1[N+](=O)[O-]`, the outcome [1] was “inactive”, the outcome [2] was “inactive” and the outcome [4] was “inactive”. For the same compound, the AC50 [5] was 13.7 µM (active), the AC50 [6] was 36.5 µM (active) and the outcome [7] was “inactive”. The outcome [9] was “inactive”, the outcome [10] was “inactive” and the outcome [11] was “inactive”. The outcome [12] was “inactive”, the AC50 [13] was 28.2 µM (active) and the AC50 [14] was 25.1 µM (active). For the same compound, the outcome [16] was “inactive”, the outcome [17] was “inactive” and the outcome [18] was “inactive”. For the same compound, the outcome [19] was “inactive”.

Reference: PubChem BioAssay (EPA / NIEHS)
